Compounds without any hit were thinned out: in the full panel of roughly 83,000, 20% have a hit.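 48-hour exposure, single concentration, 96-well plates; percent growth endpoint where 0 means no net growth. Active: below 10.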 Unmarked numbers belong to inactive results. Calls of active or inactive are those of the source.
Each compound was assayed on NCI-H23 lung (assay: NCI-60 one-dose screen, 48 h (100 = growth as untreated, 0 = no growth, -100 = all killed)). Conditions: 10 µM unless noted.
Experimental: Growth inhibition of the NCI-H23 human Non-Small Cell Lung tumor cell line is measured as a screen for anti-cancer activity. Cells are grown in 96 well plates and exposed to the test compound for 48 hours. Compounds are tested at a single concentration, which is 10^-5 M for most compounds. The reported endpoint is percent growth (GI% or GIPRCNT), where numbers from 0 - 100% represent growth inhibition, and numbers from -100% - 0 represent cell death. For example, a value of 40 represents 60% growth inhibition. A value of 0 means no net growth occurred over the course of the experiment. A value of -40 indicates 40% of cells at the beginning of the experiment died by the end of the experiment. A value of -100 means all cells are dead at the end of the experiment.
NCI-60 Human Tumor Cell Lines Screen was performed using the standard one-dose NCI protocol, which is described in more detail at https://dtp.cancer.gov/discovery_development/nci-60/default.htm.
Compounds with GIPRCNT values below 10 were considered active. Activity score was based on GIPRCNT using the following formula: […]
Score is 0 for GIPRCNT values of 100 or above, 50 for GIPRCNT values of 0, and 100 for GIPRCNT values of -100.

Row | SMILES | growth
1 | CCN1CC2(CN(CC)C1=S)C(=O)NC(=O)NC2=O | 98.9%
2 | Cc1cccc(N(C)c2cccc3c2C(=O)[Se]C3)c1C | 31.2%
3 | CC(=O)Nc1ccc(C=C2C(=O)NC(=O)NC2=O)cc1 | 101%
4 | N#CC(C#N)=Cc1ccc2ccccc2c1 | 100%
5 | CC[C@@H](C)/C=C(C)/C=C/C(=O)c1c(O)c(-c2ccc(O)cc2)cn(O)c1=O | 19.6%
6 | CN(C)P1(N(C)C)=NP(N(C)C)(N(C)C)=NP(N(C)C)(N(C)C)=N1 | 106%
7 | C1CN1c1nc(N2CC2)nc(N2CC2)n1 | 15.8%
8 | COc1ccc(/C=C(/C(=O)N2CCCC2)c2cc(OC)c(OC)c(OC)c2)cc1N | 41.7%
9 | CC(=O)O[C@H]1CCC2C3CCC4=C/C(=N/O)CCC4(C)C3CCC21C (stereo not given in full) | 90%
10 | CC1(C)N=C(N)N=C(N)N1c1cccc(C(=O)Nc2cccc(S(=O)(=O)F)c2)c1 | 107%
11 | CC1(C)N=C(N)N=C(N)N1c1ccc(CCCCc2ccc(S(=O)(=O)F)cc2)cc1 | 39.4%
12 | CC(CC(C#N)(c1ccccc1)c1ccccc1)N1CCOCC1 (stereo not given) | 106%
13 | O=C1NC(=O)C(O)(C2(O)C(=O)NC(=O)NC2=O)C(=O)N1 | 103%
14 | CCC1CN1P(=O)(OCCOC)N1CC1CC (stereo not given) | 114%
15 | Nc1cccc2c1Oc1ccccc1O2 | 105%
16 | CC(=O)O[C@H]1CCC2(C)C(=CCC3C2CCC2(C)/C(=N/OC(=O)c4ccc(N(CCCl)CCCl)cc4)CCC32)C1 (stereo not given in full) | 45.8%
17 | CN1C(=O)NC(=O)C(N=Nc2ccc(Cl)cc2)C1=O (stereo not given) | 95.3%
18 | COc1ccc(/C=C\c2cc(OC)c(OC)c(OC)c2)cc1N/C=C\C(=O)c1c[nH]c2ccccc12 | 26.6%
19 | COc1ccc(OC)c(/C=C(/C)[N+](=O)[O-])c1 | 53.8%
20 | O=C1C=CC(=O)C2C1C1(Cl)C(Cl)=C(Cl)C2(Cl)C1(Cl)Cl (stereo not given) | 58%

Row | SMILES | growth
21 | Cn1cnnc1[S-].[Au+].c1ccc([PH+](c2ccccc2)c2ccccc2)cc1 | 15.8%
22 | O=[N+]([O-])c1cc([N+](=O)[O-])c(Cl)c(Cl)c1Cl | 43%
23 | O=C(NCc1ccc([N+](=O)[O-])cc1)Nc1ccc(S(=O)(=O)F)cc1 | 81.3%
24 | CO[C@@H]([CH2][Hg][S]C#N)[C@@H]([CH2][Hg][S]C#N)OC | 92.3%
25 | O=S(=O)(O)c1ccc(-c2ccc([As](=O)(O)O)cc2)cc1 | 105%
26 | CC(C)(C)NCC(O)c1ccccc1Cl (stereo not given) | 25%
27 | CC(C)Nc1ccc(Nc2ccccc2)cc1 | 31.3%
28 | CC(=O)N1N=C(c2ccccc2)CC1c1sc(N(CCCl)CCCl)nc1Cl (stereo not given) | 85.8%
29 | CN1CCN(C(=O)COc2ccc(/C=C3\CC4C5CC=C6CC(Cl)CCC6(C)C5CCC4(C)C3=O)cc2)CC1 (stereo not given) | 71.2%
30 | Cc1cc(NC(=O)/C=C/c2ccc([N+](=O)[O-])cc2)ccc1S(=O)(=O)F | 109%
31 | CC(=O)Nc1ccc(Cc2ccc(NC(C)=O)cc2)cc1 | 107%
32 | O=C(O)c1cccc(CCl)c1 | 108%
33 | ClCCN(CCCl)c1nc(Cl)c(C2CC(c3ccc(Cl)cc3)=NN2c2cc(Cl)cc(Cl)c2)s1 (stereo not given) | 94.1%
34 | O1[As]2O[As]3O[As]1O[As](O2)O3 | 6.46% (active)
35 | O=[N+]([O-])c1ccc2cnn(CSP(=S)(c3ccccc3)c3ccccc3)c2c1 | 67.4%
36 | COc1ccc(C(=O)c2ccc([As]=O)cc2)cc1 (stereo not given) | -43.4% (active)
37 | CC(=O)N(C)C1=Nc2ccc(Cl)cc2C(c2ccccc2)=[N+]([O-])C1 | 101%
38 | N#CC1=C(N)Oc2cc3c(cc2C1c1cccs1)OCO3 (stereo not given) | 15.2%
39 | O=C1NC(=S)NC(=O)C1=Cc1ccccc1 | 86.2%
40 | CCC[CH2][Sn]([CH2]CCC)([CH2]CCC)[O]C(=O)CC | -87.1% (active)

Reference: PubChem BioAssay (NCI)
